Pf growth 96h – Primary qHTS for delayed death inhibitors of the malarial parasite plastid, 96 hour incubation | actives 6.9% (n = 320,000) | P. falciparum luciferase reporter growth, 96 h | Potency, µM (series often up to 28.7 µM), hits mostly inhibitors
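P. falciparum expressing integrated firefly luciferase, in erythrocytes at 2% hematocrit, 0.05% parasitemia, incubated with compounds 96 h at 37 C, 5% CO2. Growth inhibition read as loss of luminescence; two-generation exposure targets delayed-death apicoplast inhibitors.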
HCV inh – qHTS Assay for Inhibitors of Hepatitis C Virus (HCV). Huh7.5.1 HCVcc-Cre infection, luciferase reporter, 44 h. Potency, µM (doses to about 41.8 µM), usual class: inhibitors. actives 3.4% (n = 340,000)
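1,000 cells/well; 4 h culture; + compound; + HCVcc-Cre (~0.5 moi); 44 h; luciferase substrate, RT 15 min; read 15 sec.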
Pf growth 48h – Primary qHTS for delayed death inhibitors of the malarial parasite plastid, 48 hour incubation; P. falciparum luciferase growth in erythrocytes, 48 h; Potency, µM (highest dose often 28.7 µM), actives largely listed as inhibitors; actives 5.9% (n = 310,000)
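Read-out is firefly luciferase luminescence from an integrated reporter in P. falciparum, so falling signal marks reduced parasite growth. Infected erythrocytes were at 2% hematocrit and 0.1% parasitemia (final) in Albumax-supplemented RPMI 1640.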
AmpC inh no detg – qHTS Inhibitors of AmpC Beta-Lactamase (assay without detergent); P00811; AmpC nitrocefin hydrolysis, absorbance 480 nm, 0.0001% Triton; Potency, µM (series often up to 57.1 µM), usual class: inhibitors; actives 0.52% (n = 330,000); also: nearly all actives have a fitted effect of over 20% in size
Target sequence (P00811 whole entry, looked up): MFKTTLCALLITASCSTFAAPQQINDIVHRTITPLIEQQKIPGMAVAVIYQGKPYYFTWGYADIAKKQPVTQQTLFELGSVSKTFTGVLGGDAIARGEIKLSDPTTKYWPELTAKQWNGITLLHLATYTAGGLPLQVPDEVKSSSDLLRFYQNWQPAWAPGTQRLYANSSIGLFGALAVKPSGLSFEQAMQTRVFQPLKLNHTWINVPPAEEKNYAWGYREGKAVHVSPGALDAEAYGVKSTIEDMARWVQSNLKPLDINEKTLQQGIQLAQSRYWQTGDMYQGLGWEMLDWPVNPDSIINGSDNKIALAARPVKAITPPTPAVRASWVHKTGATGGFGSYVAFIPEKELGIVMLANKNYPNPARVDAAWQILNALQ
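20 mM phosphate pH 7.0 + 0.01% (detergent screen) or 0.0001% Triton X-100; 5.3 nM AmpC reagent; cpd preinc 15 min RT; nitrocefin (800 uM stock) to start; A480 q20 s × 4 min; Activity was normalised to no-enzyme and no-compound control wells.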
AmpC detergent – qHTS Inhibitors of AmpC Beta-Lactamase (assay with detergent). AmpC hydrolysis of nitrocefin, absorbance 480 nm, 0.01% Triton. actives 0.041% (n = 370,000). P00811. Potency, µM (titrated, usually from 114 µM), actives largely listed as inhibitors. AID 485294, 2010; also: nearly all actives have a fitted effect of over 25% in size
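AmpC (5.3 nM in the dispensed reagent) in 20 mM phosphate pH 7.0 with 0.01% (detergent screen) or 0.0001% Triton X-100 was preincubated with compounds for 15 min at room temperature. Nitrocefin was then added from an 800 uM solution, and hydrolysis was followed at 480 nm.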
AMA1 RON2 block – qHTS for Inhibitors of AMA1-RON; Towards Development of Antimalarial Drug Lead: Primary Screen | Plasmodium falciparum AMA1 (3D7) - RON2 peptide interaction | Potency, µM (titrated, usually from 58.2 µM), usual class: inhibitors | AlphaScreen AMA1-biotinylated RON2 peptide binding | actives 0.2% (n = 360,000); also: nearly all actives have a fitted effect of over 45% in size
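AMA1 (3D7) with his tag at 25 nM final met compounds first, then biotinylated RON2 peptide at 25 nM; detection used donor plus acceptor beads, 10 µg/mL apiece, read by AlphaScreen after 30 min at room temperature.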
Each line names hits and unclear results; the compound was inactive in the other large screens; ! = not confirmed by another sample. In the library only some 11% were active in any assay of this set; here they are far more common. Calls follow the shape of the dose curve; as a rule, active = well fitted curve in the direction sought with a large enough effect; inconclusive = small, poorly fitted or top-dose-only effect, or another doubt; inactive = no such curve, though single readings can be large; an effect the other way counts as inactive or inconclusive.

CCCc1cc(=O)[nH]c(SCc2csc(-c3ccccc3)n2)n1	none
COC(=O)[C@@H](CC(C)C)NS(=O)(=O)N(Cc1ccccc1)[C@@H](CC(C)C)C(=O)OC	Pf growth 96h inconclusive, Pf growth 48h 13µM
CCCCN(C)c1nc(-c2ccco2)c2c(c1C#N)CC(C)(C)OC2	Pf growth 96h 2.94µM, AmpC detergent inconclusive (no result: Pf growth 48h)
CCN(Cc1ccncc1)Cc1nc(Cc2ccccc2Cl)no1	Pf growth 96h inconclusive, HCV inh 11.2µM, Pf growth 48h 10.4µM
CC(C)[C@@]1(c2ccccc2)ON(c2ccccc2C(F)(F)F)C1=O	Pf growth 96h inconclusive, Pf growth 48h 1.7µM (no result: AMA1 RON2 block)
CN(C)/C=N/c1ncc(C(=O)c2ccc(-c3ccccc3)cc2)s1	HCV inh 11µM
C=CCn1c(O)c(C(CC)=Nc2ccc3c(c2)CCC3)c(=O)[nH]c1=O	none
COc1ccc([N+](=O)[O-])cc1N(CC(O)CN(CC(C)C)CC(C)C)S(=O)(=O)c1ccccc1 (stereo not drawn)	Pf growth 96h inconclusive, Pf growth 48h 9.3µM
CCCn1c2ccccc2c2cnn(CC(=O)NCCc3ccc(OCC)c(OCC)c3)c(=O)c21	none (no result: Pf growth 96h, HCV inh, Pf growth 48h, AmpC inh no detg, AMA1 RON2 block)
COc1cc(OC)c(Nc2c3c(nc4nc(-c5cccs5)nn24)CCCC3)cc1Cl	none (no result: Pf growth 96h, HCV inh, Pf growth 48h, AmpC inh no detg, AMA1 RON2 block)
O=C1CCc2cc(S(=O)(=O)NCCC(=O)N3CCN(c4cccc(Cl)c4)CC3)ccc2N1	Pf growth 96h 10µM, HCV inh inconclusive, Pf growth 48h inconclusive, AmpC detergent inconclusive
c1ccc2c(c1)OCCOCCOCCOCCOCCOc1ccccc1OCCOCCOCCO2	Pf growth 96h 7.4µM, HCV inh inconclusive, Pf growth 48h inconclusive
CC1CC(C)CN(C(=O)CCNS(=O)(=O)c2ccc3c(c2)CCC(=O)N3)C1 (stereo not drawn)	Pf growth 96h inconclusive
CC(NC(=O)Cc1ccc(NC(=O)N2CCSc3ncccc32)cc1)c1ccccc1 (stereo not drawn)	none (no result: Pf growth 96h, HCV inh, Pf growth 48h, AmpC inh no detg, AMA1 RON2 block)
COC(=O)c1sc(N)c(C(=O)OC)c1CSc1nnnn1C	Pf growth 96h 9.3µM, Pf growth 48h 10µM
CCN(CC)CCNC(=O)c1ccc(Cn2c(=O)c3cccn3c3cccnc32)cc1	none (no result: Pf growth 96h, HCV inh, Pf growth 48h, AmpC inh no detg, AMA1 RON2 block)
COc1ccc(/C=C/C(=O)OCCC(C)C)cc1	Pf growth 96h 13µM (no result: HCV inh, AmpC inh no detg, AmpC detergent, AMA1 RON2 block)
COc1cc(Cl)c(C)cc1Nc1nc2ccccc2n2cnnc12	none (no result: Pf growth 96h, HCV inh, Pf growth 48h, AmpC inh no detg, AMA1 RON2 block)
CCNc1ccc(Br)cc(C(=O)/C=C/c2ccc(Cl)cc2Cl)c1=O	HCV inh 8.91µM, Pf growth 48h inconclusive
CCOC(=O)c1c(Nc2ccc(C)cc2)nnc(-c2ccccc2)c1-c1ccccc1	none (no result: Pf growth 96h, HCV inh, Pf growth 48h, AmpC inh no detg, AMA1 RON2 block)
NNc1nc2cccnc2n(CCNc2ncc(C(F)(F)F)cc2Cl)c1=O	Pf growth 96h 12µM, Pf growth 48h inconclusive
Cc1ccccc1-n1c(SCC(=O)Nc2ccccc2Cl)nc2n[nH]c(C)c2c1=N	HCV inh inconclusive, Pf growth 48h inconclusive
COc1cc(/C=C/C(=O)O)ccc1OS(=O)(=O)c1c(C)c(C)cc(C)c1C	Pf growth 48h 10.4µM
Cc1cc(C)cc(NC(=O)CCS(=O)(=O)c2ccc3c(c2)oc(=O)n3C)c1	none (no result: Pf growth 96h, HCV inh, Pf growth 48h, AmpC inh no detg, AMA1 RON2 block)
COc1ccc(OC(=O)c2cccc([N+](=O)[O-])c2)c(C(=O)/C=C/c2cccs2)c1	AMA1 RON2 block inconclusive (no result: Pf growth 96h, Pf growth 48h)
CC(C)c1ccc(NC(=O)C(Cc2ccccc2)n2cccc2)cc1 (stereo not drawn)	none (no result: Pf growth 96h, HCV inh, Pf growth 48h, AmpC inh no detg, AMA1 RON2 block)
Cc1ccc(NC(=S)NCc2ccc(Cl)cc2)c(C)c1	Pf growth 96h inconclusive, HCV inh inconclusive, Pf growth 48h 10.4µM, AmpC detergent inconclusive
CCOC(=O)c1[nH]c(C)c(CCC(=O)N2CCN(c3ccc(OC)cc3)CC2)c1C	none (no result: Pf growth 96h, HCV inh, Pf growth 48h, AmpC inh no detg, AMA1 RON2 block)
CCn1c2ccccc2c2cc(NC(=O)COC(=O)c3ccccc3O)ccc21	HCV inh 11µM
COc1cc(O)c(C(CCN2CCCC2)c2ccc(N(C)C)cc2)c(OC)c1 (stereo not drawn)	Pf growth 96h 3.3µM, Pf growth 48h 2.9µM, AMA1 RON2 block inconclusive
O=C(CN1c2cccc3cccc(c23)S1(=O)=O)NCc1ccc2c(c1)OCO2	Pf growth 96h inconclusive, Pf growth 48h inconclusive, AmpC detergent inconclusive
CC(C)C(=O)c1cn(CC(=O)NCc2ccc3c(c2)OCO3)c2ccccc12	Pf growth 48h 12µM
O=C(O)c1cc(O)c2c(c1)[C@H]([C@H]1c3cc(C(=O)O)cc(O)c3C(=O)c3c(O[C@@H]4O[C@H](CO)[C@@H](O)[C@H](O)[C@H]4O)cccc31)c1cccc(OC3O[C@H](CO)[C@@H](O)[C@H](O)[C@H]3O)c1C2=O (stereo partly drawn)	HCV inh 0.355µM!, AmpC inh no detg 1µM, AMA1 RON2 block 0.891µM
COc1ccc(CCNC(=O)C2COc3ccccc3C2)cc1OC (stereo not drawn)	none (no result: Pf growth 96h, HCV inh, Pf growth 48h, AmpC inh no detg, AMA1 RON2 block)
Cc1occc1-c1nnc(SCC(=O)N2CCCCC2)n1C	none
CC(C)(C)C(=O)N1CCN(c2ncnc3scc(-c4ccccc4)c23)CC1	Pf growth 96h 13µM, HCV inh inconclusive (no result: Pf growth 48h)
CCC(C)NC(=O)C(Cc1ccccc1)n1cccc1 (stereo not drawn)	Pf growth 96h inconclusive, AmpC inh no detg 0.5µM, AmpC detergent inconclusive
Cc1ccc(CNC(=O)C(C)n2c(=O)cc(-c3ccccc3)c3c(C)nn(C)c32)cc1 (stereo not drawn)	none (no result: Pf growth 96h, HCV inh, Pf growth 48h, AmpC inh no detg, AMA1 RON2 block)
O=C(Nc1ccccc1F)C(Cc1ccccc1)n1cccc1 (stereo not drawn)	none (no result: Pf growth 96h, HCV inh, Pf growth 48h, AmpC inh no detg, AMA1 RON2 block)
CCOC(=O)c1cccc(NC(=O)CSc2nnc(-c3ccoc3C)n2CC)c1	Pf growth 96h 13µM
Cc1occc1-c1nnc(SCC(=O)N2CCN(c3ccccc3F)CC2)n1C	Pf growth 96h 3.7µM, AmpC detergent inconclusive (no result: AMA1 RON2 block)
O=C(NCc1ccco1)C1CCN(C(=O)c2cc3sccc3n2Cc2ccc(F)cc2)CC1	HCV inh inconclusive, Pf growth 48h 1.9µM

High-throughput results from PubChem.
